Many of the other results were omitted from the sample, so hits are more common in it than they were.
D1 mod – D1 CRE-luciferase signal change, two-sided – cell-based, HEK293 D1, dopamine EC30, D1 allosteric modulator project, primary screen; B-score at 10 µM; dopamine EC30 potentiation; actives deviate in either direction; AID 641, 2007; 58,000 compounds, 5.9% hits;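 active means luminescence count or its row- and column-corrected plate score outside the 99.7% band of the plate's sample wells, on either side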
Candida biofilm – clotrimazole potentiators killing Candida biofilms, primary screen, with clotrimazole, Alamar Blue; C. albicans biofilm + clotrimazole; inhibition, % at 6 µM; 85,000 compounds, 0.14% hits;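 active means inhibition above 20%; inactive means inhibition below 20%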;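 further: preformed 24 hr biofilms exposed to compound for 48 hr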
FXIa mix inh – FXIa protease inhibitors in compound pools, primary screen, biochemical, 10-compound mixtures; Coagulation factor XI (Homo sapiens), P03951; purified FXIa, fluorogenic substrate, pooled mixtures; inhibition, % at 5 µM; 62,000 compounds, 0.19% hits;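 further: each value is inhibition by a whole ten-compound pool holding the compound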
FXIIa inh mix – human factor XIIa inhibitors, primary screen, biochemical, pooled compound mixtures, fluorogenic substrate | Coagulation factor XII (Homo sapiens), P00748 | purified FXIIa | inhibition, % at 5 µM | 62,000 compounds, 0.2% hits | AID 684, 2007
HePTP inhibitor – inhibitors of human HePTP phosphatase, primary screen, biochemical, absorbance, leukemia target; recombinant HePTP phosphatase activity, OD absorbance; inhibition, % at 20 µM; 110,000 compounds, 0.64% hits; in the data active means inhibition above about 50%
TNAP act mid DEA – human TNAP enzyme activators, primary screen, biochemical, luminescent, intermediate phosphate acceptor level | Alkaline phosphatase, tissue-nonspecific isozyme (Homo sapiens), P05186 | purified TNAP, CDP-star luminescence, 100 mM DEA, 30 min; active compounds read high; scale: 0 levamisole-inhibited, 1 vehicle-only enzyme | activation factor at 20 µM | 64,000 tested, under 10 active | AID 813, 2007;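 active means activation factor of at least 2 at 20 µM, relative to controls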
Target sequence (P05186 whole entry, looked up): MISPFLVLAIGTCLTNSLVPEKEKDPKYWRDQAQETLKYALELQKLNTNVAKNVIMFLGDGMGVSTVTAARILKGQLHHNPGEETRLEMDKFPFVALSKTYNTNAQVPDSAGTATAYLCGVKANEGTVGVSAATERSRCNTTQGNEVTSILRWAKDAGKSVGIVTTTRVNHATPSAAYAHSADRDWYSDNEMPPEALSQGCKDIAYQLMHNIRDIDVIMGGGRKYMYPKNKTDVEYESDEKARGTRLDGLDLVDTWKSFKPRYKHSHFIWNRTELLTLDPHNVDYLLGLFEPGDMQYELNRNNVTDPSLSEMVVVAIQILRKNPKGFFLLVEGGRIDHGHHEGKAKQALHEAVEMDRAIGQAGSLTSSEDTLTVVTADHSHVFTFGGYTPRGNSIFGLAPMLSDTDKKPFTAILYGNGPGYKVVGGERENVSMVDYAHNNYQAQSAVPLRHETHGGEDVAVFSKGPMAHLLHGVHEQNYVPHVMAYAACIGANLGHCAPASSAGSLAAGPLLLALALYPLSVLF
D1 PAM confirm – D1 receptor positive allosteric modulators, retest, confirmation, cell-based, HEK293 D1, CRE-luciferase, duplicate. shares compounds with D1 mod. luminescence at 10 µM. 2,200 compounds, 88% hits. dopamine EC30 potentiation; active compounds read high;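 active means luminescence in either of two replicates above the same-plate mean plus 3 SD of the low-dose dopamine control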
D1 ag no DA – D1 receptor agonism without dopamine, confirmation, mechanism study for D1 allosteric modulator project, cell-based, HEK293 D1, CRE-luciferase, secondary assay 1; luminescence at 10 µM; 1,900 compounds, 0.8% hits; luminescence, no dopamine; active compounds read high; AID 646, 2007; shares compounds with D1 mod; in the data active means luminescence above about 3900
Isoprot counter – isoproterenol response counter-screen activity for D1 modulators. 2,200 compounds, 63% hits. AID 647. HEK293 D1 CRE-luciferase, isoproterenol EC30 counter-screen; active compounds read high. luminescence at 10 µM. shares compounds with D1 mod;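 active means luminescence in either replicate above plate mean of wells with a partly effective reference agonist dose plus 3 SD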;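 further: isoproterenol raises cAMP through native beta-adrenoceptor Gs so signal bypasses D1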
Each line names hits and unclear results; the compound was inactive in the other large screens (follow-up assays come after a bar, where shown). Unless noted, no stated cut-off is given here; in the data, active means inhibition above about 20% (passing the limit was not always enough); inactive means the rest.

COc1ccc(-c2nc(CN3CCC(C(=O)N4CCc5ccccc54)CC3)c(C)o2)cc1OC	D1 mod 2.79 | D1 PAM confirm 6820 | D1 ag no DA inactive | Isoprot counter 3344
Cc1cccc2cc(CN(CC3CCCO3)C(=O)c3cccnc3)c3nnnn3c12 (stereo unspecified)	D1 mod 5.54 | D1 PAM confirm 15420 | Isoprot counter 4484
CCC1=NN(C(=O)c2ccc(Cl)cc2)C(O)(c2ccncc2)C1 (stereo unspecified)	none (no result: D1 mod, Candida biofilm, FXIa mix inh, FXIIa inh mix, TNAP act mid DEA)
Nc1ncnc2c1ncn2[C@@H]1O[C@H](CO)[C@@H](O)[C@H]1O	none
COc1ccc2c(c1)CCC1C2=NN(/C(C)=C/C(C)=O)C1c1ccc(Br)cc1 (stereo unspecified)	none (no result: D1 mod, Candida biofilm, FXIa mix inh, FXIIa inh mix, TNAP act mid DEA)
O=C(NCCNC(=O)C(c1ccccc1)c1ccccc1)c1ccco1	D1 mod 5.31 | D1 PAM confirm 6392 | Isoprot counter inactive
O=C(Nc1nc2ccccc2s1)C1CCCO1 (stereo unspecified)	none
C=CCNc1nc(-c2ccccc2)nc(-n2ccnc2)n1	D1 mod 8.65 | D1 PAM confirm 22092 | D1 ag no DA inactive | Isoprot counter 3292
COc1ccc(-c2nnc(SCC#CCO)o2)cc1OC	D1 mod 15.5 | D1 PAM confirm 16500 | D1 ag no DA inactive | Isoprot counter 4316
COc1ccc2ccccc2c1/C=C1/C(=O)NC(=O)N(c2cccc(Br)c2)C1=O	none (no result: D1 mod, Candida biofilm, FXIa mix inh, FXIIa inh mix, TNAP act mid DEA)
O=C(N/N=C/c1cc2ccccc2[nH]1)c1ccccc1	none (no result: D1 mod, Candida biofilm, FXIa mix inh, FXIIa inh mix, TNAP act mid DEA)
CCCCNc1nc(-c2ccccc2)nc(-n2ccnc2)n1	none (no result: D1 mod, FXIa mix inh, FXIIa inh mix, HePTP inhibitor, TNAP act mid DEA)
Cc1nc(N2CCOCC2)c2cc(-c3ccccc3)sc2n1	D1 mod 7.9 | D1 PAM confirm 14040 | D1 ag no DA inactive | Isoprot counter 7264
COc1ccc(-c2ccc(SCC(=O)N3CCCC3)nn2)cc1OC	D1 mod 14 | D1 PAM confirm 25344 | D1 ag no DA inactive | Isoprot counter 5500
COc1ccc(-c2c3c(=O)n(C)c(=O)n(C)c3cn2C2CCCCC2)cc1	D1 mod 7.67 | D1 PAM confirm 15660 | D1 ag no DA inactive | Isoprot counter 3796
CCOc1ccc(C(=O)NCCNc2ccc([N+](=O)[O-])cc2)cc1Cl	none (no result: D1 mod, Candida biofilm, FXIa mix inh, FXIIa inh mix, TNAP act mid DEA)
Cc1nc2ccccc2n1-c1ccccc1	none
CCSc1nc(O)c(Cc2ccccc2)c(=O)n1-c1ccc(C)cc1	none (no result: D1 mod, Candida biofilm, FXIa mix inh, FXIIa inh mix, TNAP act mid DEA)
COc1ccc(-c2nc(CN3CCC(C(=O)NC(C)C)CC3)c(C)o2)cc1OC	none (no result: Candida biofilm)
CCOC(=O)N1CCN(C(=O)CCCn2c(=S)[nH]c3ccccc3c2=O)CC1	D1 mod 3.13 | D1 PAM confirm 8792 | D1 ag no DA inactive | Isoprot counter inactive
COc1ccc(C(=O)n2nc(-c3ccccc3)nc2N)cc1OC	D1 mod 6.1 | D1 PAM confirm 15096 | D1 ag no DA inactive | Isoprot counter 3496
COc1ccc(CCn2c(N)cc(=O)[nH]c2=S)cc1OC	D1 mod 11 | D1 PAM confirm 16604 | D1 ag no DA inactive | Isoprot counter 4956
O=C(O)C1C(C(=O)Nc2ccccc2F)C2C=CC1C21CC1 (stereo unspecified)	none (no result: D1 mod, Candida biofilm, FXIa mix inh, FXIIa inh mix, TNAP act mid DEA)
O=C(COc1ccc(Cl)cc1)N/N=C/c1ccc(I)o1	none (no result: D1 mod, Candida biofilm, FXIa mix inh, FXIIa inh mix, TNAP act mid DEA)
COCC(=O)Nc1nnc(Cc2ccc(OC)c(OC)c2)s1	D1 mod 9.8 (no result: FXIa mix inh, FXIIa inh mix) | D1 PAM confirm 19508 | D1 ag no DA inactive | Isoprot counter 3784
COc1cc(OC)c(OC)cc1CN1CCN(C2CCCCC2)CC1	none (no result: D1 mod, Candida biofilm, FXIa mix inh, FXIIa inh mix, TNAP act mid DEA)
COc1ccccc1/C=C(\C#N)C(=O)Nc1ccc(F)cc1	none (no result: D1 mod, Candida biofilm, FXIa mix inh, FXIIa inh mix, TNAP act mid DEA)
OC1CCCN(c2c3c(nc4cc(-c5cccc(Cl)c5)nn24)CCC3)C1 (stereo unspecified)	D1 mod 3.3 (no result: Candida biofilm) | D1 PAM confirm 16460 | D1 ag no DA inactive | Isoprot counter 5776
O=c1c(-c2ccc(F)cc2)coc2cc(O)ccc12	none
c1ccc2c(c1)nc(CN1CCOCC1)n1c3ccccc3nc21	none (no result: D1 mod, FXIa mix inh, FXIIa inh mix)
COc1ccccc1-c1nnc(SCC(=O)N2CCC(C)CC2)o1	D1 mod 3.07 | D1 PAM confirm inactive | Isoprot counter inactive
CCC(=O)Nc1cccc(NC(=O)c2cc3ccccc3o2)c1	D1 mod 5.1 | D1 PAM confirm 3904 | D1 ag no DA inactive | Isoprot counter inactive
COc1cccc(-n2nnc3c(=O)n(CC(=O)NC4CCCC4)cnc32)c1	D1 mod 4.4 | D1 PAM confirm inactive | D1 ag no DA inactive | Isoprot counter inactive
O=C(CSc1nc(Nc2ccccc2)nc(N2CCOCC2)n1)N1CCCC1	D1 mod 5.6 | D1 PAM confirm 9432 | D1 ag no DA inactive | Isoprot counter 3740
CCOC(=O)CSc1nc2ccc(N3CCOCC3)cc2c(=O)n1Cc1ccc2c(c1)OCO2	D1 mod 7 | D1 PAM confirm 9824 | D1 ag no DA inactive | Isoprot counter 4480
COc1ccc(OC)c(NC(=O)CSc2nc3ccccc3c(=O)n2CCNC(C)=O)c1	D1 mod 9.7 | D1 PAM confirm 9716 | D1 ag no DA inactive | Isoprot counter inactive
O=CN1Cc2[nH]c3ccccc3c2N(c2ccc(Cl)cc2)C1=O	D1 mod 8.98 | D1 PAM confirm 10080 | D1 ag no DA inactive | Isoprot counter inactive
Nc1[nH]nc2nc(N3CCOCC3)nc(-c3ccccc3)c12	D1 mod 9.8 | D1 PAM confirm 13488 | Isoprot counter 3584
CCOc1ccccc1N(CC(=O)Nc1ccccc1Cl)S(=O)(=O)c1ccccc1	none (no result: D1 mod, Candida biofilm, FXIa mix inh, FXIIa inh mix, TNAP act mid DEA)
COc1ccc(-c2nnc(SCC(=O)N3CCCC3)o2)cc1OC	none (no result: FXIa mix inh, FXIIa inh mix, HePTP inhibitor, TNAP act mid DEA)
Cc1cccc(NC(=O)c2cc3ccccc3o2)c1	none
CC1=C(C(=O)Nc2ccc(C)cc2)C(c2cc(Br)ccc2O)NC(=O)N1 (stereo unspecified)	none (no result: D1 mod, Candida biofilm, FXIa mix inh, FXIIa inh mix, TNAP act mid DEA)

Screening results: PubChem, several laboratories
